# Calb FLC: C. albicans growth inhibition with fluconazole, primary screen, CaCi-2 strain, Alamar Blue fluorescence; C. albicans CaCi-2 (fluconazole-resistant clinical isolate) + fluconazole, 48 h; growth inhibition, % (test concentration not listed); actives 0.57% (n = 300,000); AID 1979, 2009;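 active = growth inhibition above about 58% in most replicates, limit read from the data, passing the limit was not always enough; inconclusive = exactly half the replicates above a set limit; inactive = most replicates below a set limit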;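 also: all wells also contain fluconazole at 8 µg/ml as a sub-toxic cotreatment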
# H9c2 protect: cardioprotection against H2O2-induced cell death, primary screen, uHTS, H9c2 cells, ATPLite luminescence. H9c2 cardiomyocytes, H2O2 injury protection, 2 h. protection from H2O2 cell death, % at 20 µM. actives 0.63% (n = 360,000). AID 588492, 2011;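 active = compounds giving at least 50% protection of heart cells from peroxide-induced death in the single-dose screen, raw or plate-pattern-corrected value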
# Efflux pump inh: inhibitors of Candida efflux pumps in yeast, primary screen, S. cerevisiae, Nile Red, multiplex | S. cerevisiae Candida pump triplex | inhibition, % at 10 µM | actives 0.44% (n = 330,000) | AID 485275, 2010;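 active = plate passing quality check with inhibition over a set limit, or well fluorescence over plate mean plus 4 SD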;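 also: Nile Red retained in pooled yeast measured as flow cytometry median fluorescence; higher means more Nile Red kept so more efflux inhibition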
# KCC2 mod: KCC2 cotransporter modulators, thallium flux, primary screen, cell-based, HEK293 KCC2, FluoZin-2 fluorescence, MLSMR; Solute carrier family 12 member 5 (Homo sapiens), Q9H2X9; KCC2 cells, thallium flux FluoZin-2 fluorescence; B-score of Tl+ flux slope (higher = more flux/activation; lower = inhibition) at 10 µM; actives 2.2% (n = 190,000); AID 1456, 2008;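 active = thallium flux slope and its plate-corrected score both differing from the plate sample mean at a set confidence after two filtering rounds, in either direction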;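 also: slope of fluorescence scaled to starting intensity during 10 to 20 s after thallium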
# PHOSPHO1 inh: PubChem AID 1565 | actives 1.1% (n = 290,000) | Phosphoethanolamine/phosphocholine phosphatase (Homo sapiens), Q8TCT1 | recombinant PHOSPHO1, absorbance phosphatase assay | inhibition, % at 13.3 µM; in the data active = inhibition above about 60%
# Hits are given with their value; i = inactive; ? = inconclusive; nt = no result given. A selection: hits, their analogues and other compounds. The true share with any hit is near 3.3%.
SMILES,Calb FLC,H9c2 protect,Efflux pump inh,KCC2 mod,PHOSPHO1 inh
C=CCOc1cc(C)nc(-c2ccccc2O)n1,i,i,i,i,i
COC(=O)c1c(NC(=O)c2nc3ccccc3s2)sc2c1CCN(C(C)=O)C2,nt,58,i,i,i
O=C1Cc2cc(NS(=O)(=O)c3cc(F)ccc3F)cc3c2N1CCC3,i,i,i,nt,nt
O=c1oc2ccccc2c(O)c1Cc1cc(Cl)c2cccnc2c1O,84,i,i,i,i
O=C(N/N=C/c1ccccn1)c1[nH]c2ccc([N+](=O)[O-])cc2c1-c1ccccc1,i,84,i,i,i
Nc1nc(SCC(=O)C23CC4CC(CC(C4)C2)C3)n[nH]1,i,i,i,i,88
O=C(C[C@H]1C/C=C/CC[C@H](Cc2ccc(F)cc2)C(=O)O[C@H](c2ccccc2)CNC1=O)NCCO,nt,i,i,nt,nt
COC(=O)c1sc(NC(=O)c2c(OC)cccc2OC)c(C#N)c1C,i,i,i,i,i
C/C(CCC(C)C)=N\NC(=S)NCc1ccccc1,i,i,i,i,i
Cc1nnc(NC(=O)CSc2nccn2Cc2ccccc2)s1,i,i,i,nt,i
C=Cc1ccc(Cn2nc(-c3ccc(C)cc3)ccc2=O)cc1,i,i,i,nt,i
CNC(=O)c1c(N)sc2c1CCCCC2,i,nt,i,nt,71
CCOC(=O)CSc1nnc(-c2ccccc2)o1,i,i,i,i,i
COc1ccc(-c2oc3ccccc3c(=O)c2OC(=O)c2ccc(C)cc2)cc1,i,i,i,i,i
CC(=O)Nc1ccc(S(=O)(=O)N2CCC3(CC2)OCCO3)cc1,i,i,i,nt,i
Cc1c(C(=O)NN2CCN(C)CC2)cccc1[N+](=O)[O-],i,i,i,i,60
C=CCn1c(SCC(=O)O)nnc1-c1ccc(C(C)(C)C)cc1,i,i,i,nt,93.5
COc1cc2nc(CN(C)Cc3nc4ccccc4c(=O)[nH]3)[nH]c(=O)c2cc1OC,i,54.9,i,i,i
C[C@@H](C(=O)Nc1cc(C(F)(F)F)ccc1N1CCOCC1)N1C(=O)C2CC=CCC2C1=O (some centres undefined),nt,i,nt,nt,nt
COc1ccc(N2CC(C(=O)N[C@@H](CC(C)C)C(=O)NC3CCCCC3)CC2=O)cc1 (some centres undefined),?,i,i,nt,i
COC(=O)c1ccccc1NC(=S)N(C)C,i,i,i,i,i
N#CCSc1nc2cc(C(=O)N3CCC(C(N)=O)CC3)ccc2c2nc3ccccc3n12,i,52,i,i,i
OCCC1CN(Cc2cnn(-c3ccc(F)cc3)c2)CCN1Cc1ccsc1 (centres undefined),i,i,i,i,60
COc1cc(OC)cc(C(=O)Oc2c(CN3CCOCC3)cc(Cl)c3cccnc23)c1,113,i,i,i,i
COc1ccc(NC(=O)CCCc2nc3ccccc3c(=O)[nH]2)cc1Cl,nt,57,i,nt,nt
SMILES,Calb FLC,H9c2 protect,Efflux pump inh,KCC2 mod,PHOSPHO1 inh
Cc1cc(C)n2nc(SC(C)C(=O)N(C)C3CCCCC3)nc2n1 (centres undefined),nt,i,i,nt,nt
O=C1c2ccccc2NC(c2cnc3ccccc3n2)N1O (centres undefined),104.2,i,i,nt,i
O=S(=O)(Nc1ccncc1)c1cc(Cl)c(Cl)cc1Cl,i,i,i,nt,i
Cn1cccc1CC(=O)NNC(=O)Nc1ccc(Cl)cc1,i,i,i,i,i
COC(=O)c1ccc(Nc2cc(C)nc(-c3ccccc3O)n2)cc1,i,i,i,6.21,i
Cc1cc(NO)nc(-c2ccc(Br)cc2)n1,i,i,i,i,96
O=C(N/N=C/c1cc(Br)c(O)c(Br)c1)c1cc2c(ccc3ccccc32)o1,109,i,i,nt,i
Cc1ccccc1C(=O)NC(=S)Nc1ccc(S(=O)(=O)N(C)c2ccccc2)cc1,i,i,i,i,i
S=C1NC[C@H](Cc2cccc3ccccc23)N1CC1CCCCC1,i,i,i,i,i
COc1ccc(/C=C/C(=O)NC(=S)NNC(=O)c2cccs2)cc1OC,i,i,i,i,i
COc1ccc(NC2=NC(=S)N(c3ccccc3C)C23CCCCC3)cc1,i,i,i,89,i
Cc1ccc2ccc(C(Nc3cccc(C(F)(F)F)c3)c3cccnc3)c(O)c2n1 (centres undefined),i,84,i,i,i
Cc1sc2nc(CN3CCOCC3)[nH]c(=S)c2c1C,i,i,i,73,i
CCOC(=O)C1=C(C)NC(=O)NC1c1ccc(OC(=O)c2ccco2)c(OC)c1 (centres undefined),i,i,i,i,i
Cc1ccc(NC(=O)CNC(=O)c2ccc(Oc3ccccc3)cc2)nc1,89,i,i,nt,nt
COc1ccc(/C=C2/CCc3ccccc3C2=O)cc1OC,?,i,i,i,i
COc1ccc(NS(=O)(=O)c2cc(OC)ccc2OC)cc1,i,i,i,nt,nt
O=C(CCS(=O)(=O)c1ccc(Cl)cc1)Nc1nc(-c2ccncc2)cs1,85,i,i,nt,i
O=C(CC(=O)c1ccccc1O)c1ccc(F)cc1,i,i,i,24,i
CCc1nc2n(n1)C(O)c1cc([N+](=O)[O-])ccc1S2 (centres undefined),i,i,i,i,i
CN1CCc2nc3sc(C(=O)C45CC6CC(CC(C6)C4)C5)c(N)c3cc2C1,nt,i,i,nt,80.8
CC(C)c1ccc(CC(=O)N2CCC2(C)C(=O)NS(=O)(=O)c2ccc(Cl)s2)cc1 (centres undefined),nt,i,nt,nt,nt
Oc1ccc(-c2nnc(-c3ccc(O)cc3)nn2)cc1,i,i,i,nt,i
COCCn1c(=S)[nH]c2cc(C(=O)N3CCN(C4CCCCC4)CC3)ccc2c1=O,nt,i,nt,nt,nt
CCc1cccc(C)c1NC(=S)NCc1ccc2c(c1)cc(C)n2C,124.1,i,i,i,i
SMILES,Calb FLC,H9c2 protect,Efflux pump inh,KCC2 mod,PHOSPHO1 inh
CC(C)C(NC(=O)c1ccc2c(c1)OCO2)C(=O)N/N=C\c1ccco1 (centres undefined),i,i,i,i,65
CCn1c(C)cc(/C=C2\NC(=O)N(Cc3ccccc3)C2=O)c1C,i,i,i,i,70
Clc1ccc(CN2C3=NCCCN3c3ccccc32)c(Cl)c1,i,i,i,nt,i
Brc1ccc(-c2cnco2)cc1,i,i,i,i,i
CC(=O)Nc1ccc(C(=O)CSc2nnc(-c3ccc(O)cc3)n2CC2CCCO2)cc1 (centres undefined),i,i,i,nt,65
CCOc1ccc(-n2c(C)cc(C(=O)CCl)c2C)cc1,91,i,i,i,i

# Assay outcomes deposited in PubChem by several laboratories.
